# Test results reported in publication PMC4336329 (PLoS ONE, 2015).
# The whole screen tested about 310,000 compounds, of which about 2,200 (0.71%) showed an effect of 50% or more. Effects have a minus sign here. Only a selection was taken, and strong results are over-represented in it overall.
# Target: human ether-à-go-go-related gene (hERG) potassium channel (human, UniProt Q12809)
# Assay: primary screen, population patch clamp on CHO cells stably expressing hERG; higher = less effect of the substance
# Chain of human ether-à-go-go-related gene (hERG) potassium channel (Q12809 whole entry, looked up): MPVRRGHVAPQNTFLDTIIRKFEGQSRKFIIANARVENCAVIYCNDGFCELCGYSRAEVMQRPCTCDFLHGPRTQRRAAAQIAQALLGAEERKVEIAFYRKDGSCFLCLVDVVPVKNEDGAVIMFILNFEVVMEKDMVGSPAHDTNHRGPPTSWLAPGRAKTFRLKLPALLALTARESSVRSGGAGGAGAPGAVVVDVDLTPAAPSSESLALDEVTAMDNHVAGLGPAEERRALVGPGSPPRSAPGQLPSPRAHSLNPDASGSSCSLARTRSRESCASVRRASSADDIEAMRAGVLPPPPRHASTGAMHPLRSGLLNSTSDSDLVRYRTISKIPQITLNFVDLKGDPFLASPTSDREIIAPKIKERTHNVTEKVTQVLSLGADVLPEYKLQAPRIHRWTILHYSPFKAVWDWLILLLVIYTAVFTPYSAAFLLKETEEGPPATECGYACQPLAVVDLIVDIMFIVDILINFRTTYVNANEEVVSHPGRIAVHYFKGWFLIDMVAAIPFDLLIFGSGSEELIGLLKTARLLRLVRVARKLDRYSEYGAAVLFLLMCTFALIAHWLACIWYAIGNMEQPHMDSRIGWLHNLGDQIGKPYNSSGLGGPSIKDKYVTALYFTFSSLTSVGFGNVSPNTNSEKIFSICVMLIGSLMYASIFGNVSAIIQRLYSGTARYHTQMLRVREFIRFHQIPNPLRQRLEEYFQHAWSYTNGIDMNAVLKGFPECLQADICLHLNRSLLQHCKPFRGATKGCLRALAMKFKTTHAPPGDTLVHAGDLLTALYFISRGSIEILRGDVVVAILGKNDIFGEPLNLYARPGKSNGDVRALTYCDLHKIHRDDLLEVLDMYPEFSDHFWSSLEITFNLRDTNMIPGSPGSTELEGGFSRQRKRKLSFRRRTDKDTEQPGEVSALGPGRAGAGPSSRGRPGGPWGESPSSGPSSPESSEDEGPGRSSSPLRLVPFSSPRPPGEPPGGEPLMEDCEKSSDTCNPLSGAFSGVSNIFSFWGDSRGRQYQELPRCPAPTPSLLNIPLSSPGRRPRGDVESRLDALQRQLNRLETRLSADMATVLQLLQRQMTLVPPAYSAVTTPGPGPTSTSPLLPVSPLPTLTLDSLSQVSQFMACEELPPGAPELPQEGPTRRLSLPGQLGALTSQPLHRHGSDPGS
row,Compound,"hERG current change (%, negative = inhibition) at 1uM"
1,COc1cc(/C=C/C2=CC(C)(C)NC(=S)N2)cc(OC)c1OC,8.95%
2,O=C(NCc1ccco1)c1scc2c1OCCO2,6.64%
3,Cc1ccc(S(=O)(=O)N(CC(O)CN2CCOCC2)c2cccc([N+](=O)[O-])c2)cc1 (stereo not drawn),2.27%
4,[O-][Cl+3]([O-])([O-])[O-].c1ccc(-c2cc(-c3ccccc3)[n+](-c3ccccc3)c(-c3ccccc3)c2)cc1,-27.7%
5,CN1CC(C(=O)c2ccc([N+](=O)[O-])cc2)C(c2ccc(Cl)cc2)C1 (stereo not drawn),-77.1%
6,O=S1(=O)CCC(NC(=S)Nc2ccc3ccccc3c2)C1 (stereo not drawn),11.6%
7,Cc1cc(N2CCN(S(=O)(=O)c3ccc(C)c(C)c3)CC2)c2ccccc2n1,-18.3%
8,CCn1cc(C(=O)NCCCN2CCCC(C)C2)c(=O)c2cc(S(=O)(=O)N(C)C3CCCCC3)ccc21 (stereo not drawn),-82%
9,Cn1c(SCCCC(=O)c2ccccc2)nnc1-c1ccncc1,-24.9%
10,O=S(=O)(Nc1cc(F)ccc1F)c1cccc2nsnc12,14.5%
11,Cc1cc(=O)c(C(=O)O)nn1-c1ccccc1,8.46%
12,NS(=O)(=O)OCCCc1ccc(C(F)(F)F)cc1,6.75%
13,Cc1cccn2c(=O)c3cc(C(=O)NCCCn4ccnc4)n(C)c3nc12,2.55%
14,CCC(Sc1nc(N)c(NC(=O)c2ccc(OC)c(OC)c2)c(=O)[nH]1)C(=O)OC (stereo not drawn),-5.41%
15,CCOC(=O)c1c(NC(=O)c2cc(CC(C)C)on2)sc(C(C)=O)c1C,12.5%
16,Cc1nc2cc(NCc3nc4ccccc4n3Cc3ccccc3)ccc2n1C,-61.7%
17,Cc1ccc(S(=O)(=O)Nc2cccc(/C=C/C(=O)O)c2)cc1,17%
18,COc1ccc(CCn2c(=N)c(S(=O)(=O)c3ccccc3)cc3c(=O)n4ccccc4nc32)cc1,10.8%
19,CC1NC(=O)N(C)C2NC(=O)N(C)C(c3ccccc3)C12 (stereo not drawn),11.1%
20,COCCn1c(SCC(=O)N(C)C2CCS(=O)(=O)C2)nc2ccccc2c1=O (stereo not drawn),4.99%
21,COc1ccc(C(=O)C2CCCN(C/C=C/c3ccccc3OC)C2)c(OC)c1 (stereo not drawn),-78.6%
22,COc1ccc(Nc2nc(N)nc(CN(C)C3CCCCC3)n2)cc1,-17.9%

row,Compound,"hERG current change (%, negative = inhibition) at 1uM"
1,CCCC(=O)Nc1ccc(N2CCN(CC)CC2)c(Cl)c1.Cl,-17.9%
2,Cc1nn2c(NCCOCCO)c3c(nc2c1-c1ccccc1)CCC3,-9.29%
3,CCOC(=O)NCc1ccccc1,-5.01%
4,CCOC(=O)C(CC)Sc1ccc2nnc(CCNS(=O)(=O)c3ccccc3)n2n1 (stereo not drawn),3.33%
5,C[C@H]1CN=C2N(CCNC(=O)CCC3CCCCC3)[C@H](Cc3ccc(O)cc3)CN21,14.3%
6,Cc1c(C(=O)Nc2nccs2)oc2ccc(F)cc12,14.5%
7,CCCc1nc(NC(C)=O)c(C#N)c(-c2ccco2)c1CC,0.0807%
8,COc1ccc(-n2nnnc2SCC(=O)Nc2nnc(C)s2)cc1OC,-7.62%
9,O=C(C[n+]1ccc(C(=O)N/N=C/c2ccc(Br)cc2)cc1)c1ccccc1.[Br-],-32.5%
10,O=C(Nc1ccnn1C1CCN(C2CCOCC2)CC1)c1cccc(F)c1,1.92%
11,OCCC1CN(Cc2ccc(Oc3ncccn3)cc2)CCN1Cc1ccc(F)c(F)c1 (stereo not drawn),8.89%
12,COCCCNC(=O)CCn1c(=O)c2ccccc2n(CC(=O)Nc2cc(Cl)ccc2C)c1=O,2.79%
13,O=C(NC1CCCCC1)N1CCC(c2nc3ccc(Cl)cc3[nH]2)CC1,6.29%
14,COc1cccc(Cn2c(-c3cccs3)noc2=O)c1,-8.06%
15,COc1ccc(/C=C(/NC(=O)c2ccccc2)C(=O)N2CCCC2)cc1,6.1%
16,CCN1CCCC1Cn1cnc2c([nH]c3ccc(C)cc32)c1=O (stereo not drawn),-63.4%
17,CSc1nc2nc3c(c(=O)n2[nH]1)CCC3,1.88%
18,CCOC(=O)c1c(CN2CCN(c3ccccc3)CC2)oc2ccc(O)cc12,12.6%
19,O=C(O)Cn1c(=O)c2c(c3ccccc31)CCC2,11.5%
20,OCCC1CN(Cc2ccc(F)cc2)CCN1CCc1ccccc1 (stereo not drawn),-48%
21,CC1=Nc2cc(C(=O)NCCCN3CCOCC3)ccc2Sc2c(C)ccc(C)c21,14.7%
22,CN(C)S(=O)(=O)N1CCN(c2ccnc3cc(Cl)ccc23)CC1,-65.6%

row,Compound,"hERG current change (%, negative = inhibition) at 1uM"
1,COc1cc(NC(=O)C(C)Oc2ccccc2)c(C(=O)O)cc1OC (stereo not drawn),9.7%
2,CCOc1cccc2sc(N(CCCN(C)C)C(=O)c3ccc(C(=O)c4ccccc4)cc3)nc12.Cl,-29.5%
3,COc1cccc(NC(=O)CN2CCN(S(=O)(=O)c3ccc(F)cc3)CC2)c1,4.16%
4,CCOc1ccc(NC(=O)CN2CCC(n3cnc4cc(F)ccc43)CC2)cc1,-71.7%
5,CC(C(=O)N1CCc2ccccc21)N1CCN(Cc2ccccc2)CC1 (stereo not drawn),4.18%
6,CCN(CC)c1ccc(/C=N/NC(=S)NC)c(O)c1,4.81%
7,CCN(CC)CCn1c(NC(=O)c2ccc(Cl)cc2)nc2ccccc21,-0.305%
8,CCN(CC(=O)NCc1ccc(Cl)cc1)C(=O)CCC(=O)c1ccc(C)cc1,-8.96%
9,CSc1ccc(NC(=O)NCCCN2CCC(Cc3ccccc3)CC2)cc1,-76%
10,CC1CCN(CCCNC(=O)C2CCC(CNS(=O)(=O)c3ccccc3)CC2)CC1 (stereo not drawn),16.3%
11,CN1CCC(CO)(Cc2ccccc2)CC1,4.74%
12,Cc1cc2nnn(-c3nnc(-c4ccccc4)c4ccccc34)c2cc1C,5.53%
13,CCN(CC1CCCO1)C(=O)c1cc(COc2ccccc2SC)on1 (stereo not drawn),-58.9%
14,c1cnc2ccc(C(c3nnnn3C3CCCCC3)N3CCN(C4CCCCC4)CC3)cc2c1 (stereo not drawn),-87%
15,CCCCN(CC)CCCNC(=O)c1ccc(CS(=O)(=O)c2c(Cl)cccc2Cl)o1,-8.53%
16,COc1cc(C(=O)OCC(=O)N2CCC(Cc3ccccc3)CC2)cc(OC)c1OC,13.4%
17,COC(=O)c1cc2sccc2n1CC(=O)Nc1ccc(OC)c(OC)c1OC,9.49%
18,Cc1ccc(Nc2nc(N)nc(CN3CCN(Cc4ccc5c(c4)OCO5)CC3)n2)c(C)c1,-70.5%
19,CN1CCN(c2ccccc2NC(=O)Cc2ccc(Cl)cc2)CC1,-59.4%
20,O=[N+]([O-])c1ccc(-c2ccc(S(=O)(=O)NCCN3CCCC3)cc2)cc1,-77.3%
21,O=C(c1ccco1)N1CCN(C(=O)c2ccc(-c3ccccc3Cl)o2)CC1,-13.8%
22,Cl.O=C(c1ccc(Cl)cc1)N1CCN(CCc2ccccn2)CC1,-53.7%

row,Compound,"hERG current change (%, negative = inhibition) at 1uM"
1,Cc1ccc2nc3c(cc2c1)c(NC(=O)C(C)(C)C)nn3CC(C)C,7.75%
2,Cc1nonc1C1CCCN1C(=O)c1cc(COc2ccc(F)cc2Cl)on1 (stereo not drawn),8.74%
3,Cc1ccccc1NC(=O)C1CCN(c2cc(-c3ccccc3)nc3ncnn23)CC1,5.72%
4,Fc1ccc(N2CCN(C3=Nc4cccc5cccc3c45)CC2)cc1,-69.4%
5,COc1ccc(-c2nsc(SCC(=O)Nc3cc(C)on3)n2)cc1,11.9%
6,COc1ccc(-[n+]2c(-c3ccccc3)cc(-c3ccc(C)cc3)cc2-c2ccccc2)cc1.[O-][Cl+3]([O-])([O-])[O-],-52%
7,OCC1(Cc2ccccc2)CCN(C2CCN(c3ccc(F)c(F)c3)CC2)CC1,-124%
8,c1ccc(CSc2nnc3c(n2)OC(c2ccco2)Nc2ccccc2-3)cc1 (stereo not drawn),14.9%
9,O=C(NNc1c(Cl)cccc1Cl)C1CCC1,13.3%
10,O=C(CC1OC(=O)c2ccccc21)Nc1cc(Cl)ccc1N1CCCC1 (stereo not drawn),8.82%
11,CC(C)n1cc(CN2CCC(n3nccc3NC(=O)C3CCCC3)CC2)cn1,6.1%
12,CCN1C2=NCCCN2c2ccccc21.Cl,2.9%
13,Cc1ccc2nc3c(cc(C(=O)NC4CCCC4)c(=N)n3CCCn3ccnc3)c(=O)n2c1,-2.46%
14,CCOC(=O)C(NC(C)=O)(Nc1ccc(S(=O)(=O)Nc2ncccn2)cc1)C(F)(F)F (stereo not drawn),18.1%
15,Cl.O=C(O)CN1C2=NCCCN2c2ccccc21,15.8%
16,CCOC(=O)c1ccc(NC(=S)N(CCN2CCCCCC2)Cc2ccco2)cc1,-87.2%
17,CCCCn1c(=O)c(C(=O)c2ccccc2)nc2ccccc21,5.56%
18,COc1ccc(/C=N/NC(=O)c2ccc(Br)cc2)cc1CN1CCOCC1,-23.8%
19,Cc1[nH]n(-c2ccccc2)c(=O)c1C=Nc1ccc(S(=O)(=O)Nc2nccs2)cc1,12.2%
20,N#CCCN=C(NS(=O)(=O)c1ccccc1)c1ccccc1,2.49%
21,COc1ccccc1/C=C/CN1CCC(CO)(Cc2ccccc2)CC1,0.366%
